Results as given in PubChem BioAssay AID1259350 (ICCB-Longwood Screening Facility, Harvard Medical School, 2017).
The list shows a part of the results. Calls of active or inactive are those of the source.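 Rule for the calls: active = inhibition score of 15 or more, meaning 100 minus mean polarization as percent of control over three replicates; inactive = the rest.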

Target: Guanine nucleotide-binding protein G(i) subunit alpha-3 (Rattus norvegicus) (UniProt P08753)
Experiment: GIV-Galphai3 interaction disruptors, retest – biochemical, fluorescence polarization, FITC-GIV peptide, rat Galphai3, confirmation (AID 1259350);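 note: lower mP means peptide displaced from Galphai3 so more inhibition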
Conditions: FITC-GIV peptide binding to Galphai3, fluorescence polarization; at 100 µM; hits give low values

Sequence of Guanine nucleotide-binding protein G(i) subunit alpha-3 (Rattus norvegicus) (P08753 whole entry, looked up): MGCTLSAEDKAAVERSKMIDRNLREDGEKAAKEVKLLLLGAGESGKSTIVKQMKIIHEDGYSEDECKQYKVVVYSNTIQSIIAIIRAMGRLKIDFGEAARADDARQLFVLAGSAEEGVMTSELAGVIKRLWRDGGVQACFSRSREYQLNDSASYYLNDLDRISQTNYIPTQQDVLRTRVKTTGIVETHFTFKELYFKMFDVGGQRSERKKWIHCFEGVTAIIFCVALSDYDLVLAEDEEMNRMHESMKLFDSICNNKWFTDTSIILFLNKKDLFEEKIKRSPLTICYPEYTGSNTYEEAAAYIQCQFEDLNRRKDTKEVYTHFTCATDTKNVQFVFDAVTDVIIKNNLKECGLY

Structure (SMILES)	fluorescence polarization
N#CSc1cc(SC#N)c(N)nc1N	25.2 mP (active)
Cn1cccc1/C=C1\C(=O)NC(=S)N(c2ccccc2)C1=O	51.3 mP (active)
Cc1ccc(C(=O)N2CCc3cc(CNC(=O)c4ccc(Br)cc4)ccc32)cc1	85.2 mP (inactive)
COC(=O)Cn1nc2c(-c3nc(-c4ccc(Cl)cc4)no3)cccn2c1=O	83.1 mP (inactive)
O=C(NN=c1c(=O)c2ccccc2c1=O)c1ccncc1	66.7 mP (inactive)
Cc1ccc(NC(=O)c2nc[nH]c2C(=O)N2CCCCC2)c(C(=O)c2ccccc2)c1	54.4 mP (active)
Cc1ccc(N2C(=O)/C(=C/c3ccc(OCC(=O)O)c(Br)c3)C(=O)NC2=S)cc1	60.7 mP (active)
CC1=NOC(=O)C1C(c1cccc(Br)c1)c1c(C)[nH]n(-c2ccccc2)c1=O (centres undefined)	37.2 mP (active)
CCOC(=O)c1nc2cc(C)c(C)cc2nc1NC1CCCCC1	88.9 mP (inactive)
CC(=O)Oc1cccc2c1C(=O)C=CC2=O	73.2 mP (inactive)
CCC(=O)N1CCc2cc(N3CC(C(=O)N4CCN(C(C)C)CC4)CC3=O)ccc21 (centres undefined)	64.3 mP (active)
COc1ccccc1N1C(=O)/C(=C/c2ccc(Cl)cc2)C=C1c1ccccc1	77.8 mP (inactive)
N#CC(C#N)=C(C#N)/C=C/n1c2ccccc2c2ccccc21	50.6 mP (active)
COC1=C(N2CCOCC2)C(=O)c2ccccc2C1=O	68 mP (inactive)
COc1ccccc1CNc1ncc2nc(-c3ccccc3)oc2n1	63.8 mP (inactive)
Cc1nn(-c2ccccc2)c2sc(-c3noc(-c4ccccc4F)n3)cc12	78.5 mP (inactive)
O=C(O)c1cc(NS(=O)(=O)c2ccc3c(c2)CCCC3)cnc1N1CCOCC1	43 mP (active)
O=C(O)CCC(C(=O)O)N1C(=O)/C(=C\c2ccco2)SC1=S (centres undefined)	41.8 mP (active)
O=C(O)c1c2ccccc2[nH]c2c1oc1cc(=O)ccc12	71.6 mP (inactive)
CC(=O)Nc1ccc(Nc2c3c4c(cccc4[nH]c2=O)C(=O)c2ccccc2-3)cc1	39.3 mP (active)
COc1ccc(Nc2cc(C(=O)NCCCN(C)c3ccccc3)c3ccccc3n2)c(OC)c1	84 mP (inactive)
CCOc1cc(/C=C2/C(=O)N(c3nn[nH]n3)N=C2C)cc(Cl)c1OCC	69.8 mP (inactive)
CCOC(=O)C1=C(C)N(c2ccc(OC)cc2)C(=O)/C1=C\c1ccco1	77.8 mP (inactive)
COc1ccc(N=Nc2c(-c3ccc(OC)cc3)[nH]oc2=O)cc1	72.7 mP (inactive)
